# Reference: the supplement of paper PMC10681739
# Over roughly 4,000 sequences, “arbitrary fluorescence units” has its median near 830; the highest 2% begin near 6,500. The sample holds the highest values, similar sequences and a random draw of the others, so the mix is not that of the screen.
# Target: RUNX1 (UniProt Q01196)
# Experiment: RUNX1 binding intensity (PBM fluorescence), RUNX1 alone (arbitrary fluorescence units); higher = stronger binding
# Conditions: RUNX1 concentration 2 nM; ETS1 concentration 0 nM
# Procedure: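 gcPBM on 36-bp genomic-derived probes (partner site mutated) containing one RUNX1 site and no ETS1 site. Recombinant human RUNX1 (2 nM) was incubated alone or with ETS1 (25 nM) and detected by anti-RUNX1 antibody fluorescence. Values are medians over 4 replicate spots (not normalised). The probes sit in constant array flanks that are not printed.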
# RUNX1, sequence (Q01196 whole entry): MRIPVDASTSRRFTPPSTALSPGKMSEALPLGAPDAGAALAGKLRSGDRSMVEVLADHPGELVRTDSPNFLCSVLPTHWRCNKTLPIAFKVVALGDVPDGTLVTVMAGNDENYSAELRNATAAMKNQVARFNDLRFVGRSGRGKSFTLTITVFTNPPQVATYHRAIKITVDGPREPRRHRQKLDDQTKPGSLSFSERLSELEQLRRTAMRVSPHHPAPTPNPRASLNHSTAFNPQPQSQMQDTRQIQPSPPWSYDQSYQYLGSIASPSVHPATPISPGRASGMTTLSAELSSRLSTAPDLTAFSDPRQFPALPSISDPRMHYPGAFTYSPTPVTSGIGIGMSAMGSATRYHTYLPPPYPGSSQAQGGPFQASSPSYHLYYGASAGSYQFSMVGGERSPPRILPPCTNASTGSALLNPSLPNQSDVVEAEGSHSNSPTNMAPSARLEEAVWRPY
row,Sequence,RUNX1 binding intensity
1,GGCATCCCCTTGCGGCCATCACTTTCTATGCCCTCA,1250
2,ACGAGGTTTCGTGCAGGCTCCAGCCGAGACCACATC,744
3,GGTCTGCGGCGCGCGGGATGCTGGGCAATGTAGTTT,784
4,GGCTGGAAAGGGTCTTGAGAGGAGGTGGTTGCCTTA,705
5,AAGTTCGCAACCGCCAAGAGGGGAGACGGGCTGCGC,764
6,GGGCAGGCCGTATGTGGGAGACCACAAAGCCCAAGG,787
7,AAAACCACATTGCCTGTGCTGCAGGCTGGAAAGCTG,879
8,GCAGAAACAGAAAGAGACAGGGCTGACCGCAGCAGG,1360
9,ACGTCATCCCGCAGGGCTGGCGCGCCCGGCGCAGTC,779
10,CTTGCCACACTGCCTCTTGTTTTGAACCACTATATT,2040
11,TCACAATCGCCCACAAAGACAGCAAGTAACTGTCAG,892
12,TCCCTCCTTGCGCTCTGGTTTTGTGGTTGCTTGCTG,1120
13,CTGTGCGGTCATGTGACGGAGGCCTGAAGGCAGGTC,1410
14,GGAGGCTGTGGTGAGGAAAGAGGAGGTGACACTCCT,883
15,GGGCTTACGGCTGAACCCATGGCTGCGGGCTGTGCT,704
16,CCGCTGCGGCTGCGCGCTACGTCACTACGTTCGGCG,768
17,CAGGGGGCCCCACATGCCGCTCTTGCTGCCCAGGTC,798
18,TCCAAGGCGCAAAAAACCCGCCCTAAACCGCACCCC,1630
19,CAGAACGGTCCCTGGAACACTGCGGTTCCCGCCTGG,874
20,TGCGCCGGGAGTGCATGAGCTGCCGATGTGGTGCTT,697
21,CACCCCGCCTCTGCGGGACCACTTCAGGCGCCTTCT,876

row,Sequence,RUNX1 binding intensity
1,CACCTCCCACTCACCACAGAGTTTCATGGTGTTTTA,1090
2,CTGTGGGTTCGGCAGTAAACTCTGACCTCCTATTTA,892
3,TGTCTGAGGTTTCTCTGTGAACATGAAGCTGAGAAC,790
4,CACCCGAACTGAAACACCTGCGGCTGAGGGGAGGGG,1030
5,TTGCACTCTGCGGGGACGGGAGAAGGAACGAAAAAT,805
6,AGTATACTGTGGTGAGAAACTGCCTGCCATACCAGC,824
7,GGGGGGGTGCGGTCCTGGTCGGGAGGAGGTGGAGAG,869
8,GACAGTTTTCGGGCCTAGTTTGCGGCTGCTCCTGCC,891
9,GACTCGCTCTGCGGCCCCACGCAGGGAGCCTCCTTG,905
10,CCACACGGCAGGGAGTCGTGTCGTGGTTTACCCCGG,752
11,CTTCTTGCTGCTGAGACTGATACAGCCCGCAAAGCT,816
12,GCTGAGTGCGGGTGGCCTGGGCCGAAGGCTCAGCGG,724
13,TCCACAATTCCCAGGAGTCTCTGCGGCCGCGCGGAG,830
14,CTGGCCGTGGCGTACGGGAGCTGTGGGGCCGTCCCC,728
15,AGGCTCATTGCCTGTTTTCATGTGGTTTAGAGAAAA,1030
16,GACATGTGGCTATTTTGGGCAATTGCCTGAGGAGGC,720
17,CCGCTTACGGCCTTCGCCCGGCTTACCCGCGTCGCA,1030
18,GGGCTTGACCGCCATGTTTGAAGCGGGCGCAAAAAA,758
19,AGGGTTTGTGGGACCTGGTGACTCACGGGATCTGGG,703
20,CGAGTCAGCAAATCACAGCTCTGCGGGTGGGCTCCT,739
21,GCACACAGTGCGGTTGGCTTCCAGCTTCATGTTGGC,1470

row,Sequence,RUNX1 binding intensity
1,AACTAGTTCGTTCCTTATGCGGCCCAGGGCTCCACC,893
2,GAGCGCGGCACTCGCCACGGTAAGGATTACCACAGG,742
3,TTTGTTGTTCAGGGTGCGAGGCGGCCGCAGCTTCCA,936
4,TGATCAGGCAGGAGAAGCGCAGAGGTGGACCCGCAA,751
5,TTTATCCTTATTTGCTGGCTTCGCCCACAAGCACAG,1010
6,TATTCAGCAGCAAAGGAGAGAGTCTGTGGTATCTGC,708
7,GGCACGAAAGAGCTGATGCATTTCAACCGCAGCCTG,1160
8,ACTTGACTGCCTGTGGGGTGTGTGGTGTCTGCACTT,822
9,GTAGGGGAGGGACCGCAGGGAGGCGGCAGTCCTTGT,931
10,ACAGACAGCAGCCTGAGCTCGTGGTTAGAACACCCT,796
11,CAGTCAGACGGGAGCCCGGCTTCTGTGGTGCCTGCC,696
12,GCTTTGCAGTGTCCTCTATGGAACACCACACACAGT,809
13,CGAGCCGCCTTGCTCCCCGGCCCACAGCCCAGCACT,889
14,CCTCTCTGTGGTTCTGCCTGGAATACGCAAGGCAGG,1050
15,CCGGGGTAAACCACGACACGACTCCCTGCCGTGTGG,886
16,AGGCTTTCTGTTTTATCTCGTGTGTGTGGTGCACCA,886
17,GAGGTGGTCAGAGCCTCCCTTGACATGAAACAAGAA,724
18,TTGGCCTCGCCGGGACCCCTTGCACCGCGGACACAG,776
19,GAGGAGGAGGTGCGCTGGCTGTTCTGCTGCGGGCCG,704
20,TAAGGCTGTGTGGCTTCCAGATCAAAAACCGCAAAA,8380
21,CCCCACATACGGGGGCCGGGGCCGGGCTGTGGGCTT,755
